Test in all cases: qHTS profiling for inhibitors of Plasmodium falciparum proliferation (AID 504749); note: nearly all actives have a fitted effect of over 60% in size
Holding throughout (details): P. falciparum in erythrocytes, SYBR Green DNA, 72 h; series mostly up to 28.7 µM

One assay deals with CP297. The gist of the method:
(§1)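 SYBR Green fluorescence (ex 485 nm, em 535 nm) reports parasite DNA after 72 h compound exposure of infected red cells at 0.3% parasitemia, 2.5% hematocrit; signal normalized to 0.29 uM artemisinin and vehicle wells.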

A further assay relates to CP305. Put shortly: as §1
Another assay concerns CP315. Put shortly: as §1
For the next assay, the system named is CP325. Put shortly:
as §1

The next assay concerns CP329. The gist of the method: as §1
Another assay concerns CP335. The gist of the method:
as §1

Another assay has as its system DFO2036. The gist of the method: as §1
For the next assay, the system named is DIV30. Put shortly:
as §1

A further assay deals with Dd2. The gist of the method:
as §1

A further assay concerns ECU. The gist of the method:
as §1

For a further assay, the system named is FAB9. Put shortly: as §1
The test system of another assay is HB3. Put shortly: as §1
A further assay deals with ICS. The gist of the method: as §1
The subject of another assay is JCK. Put shortly:
as §1

The next assay concerns N140. Put shortly: as §1
In another assay the test system is P93_24. Put shortly:
as §1

The subject of the next assay is P94_40. Put shortly:
as §1

In another assay the test system is DIV14. The gist of the method:
as §1

The subject of another assay is DIV17. The gist of the method:
as §1

A further assay has as its system GB4. The gist of the method:
as §1

SMILES strings stand for the structures. Inconclusive results are not listed. Calls of active or inactive are those of the source. Calls come from the whole dose curve; as a rule, active = well fitted inhibition curve with a large enough effect; inconclusive = small, poorly fitted or top-dose-only effect; inactive = flat fitted curve, though single readings scatter.
Potency is the fitted concentration of half-maximal effect.

On to `CN(C)CCOc1ccc(/C(=C(/CCCl)c2ccccc2)c2ccccc2)cc1`, for which the Potency entry in the assay on CP297, with CP305, in the assay with CP315, with CP325, with CP329 and with CP335 was “inactive” in each case. The Potency entry with DFO2036, in the assay on DIV30, with Dd2, with ECU, with FAB9 and in the assay on HB3 was “inactive” in each case. Further, the Potency result with ICS, with JCK, in the assay on N140, in the assay on P93_24 and in the assay on P94_40 was “inactive” in each case.

With `C=CCN1CCCC1CNC(=O)c1cc(S(N)(=O)=O)cc(OC)c1OC` (configuration not stated), the Potency result with CP297, with CP305, in the assay with CP315, in the assay on CP325, in the assay with CP329 and with CP335 was “inactive” each time. The Potency entry in the assay with DIV14, with DIV17, in the assay with DIV30, with Dd2, in the assay with ECU and with FAB9 was “inactive” in each case. The Potency result with GB4, in the assay on HB3, with ICS, in the assay on JCK, with N140 and with P93_24 was “inactive” throughout. Besides, the Potency result in the assay on P94_40 is “inactive”.

As to `CC(CCc1ccc(O)cc1)NCC(O)c1ccc(O)cc1` (configuration not stated), the Potency result in the assay on CP297, with CP305, in the assay on CP315, in the assay on CP325, in the assay on CP329 and with CP335 was “inactive” in each case. The Potency entry in the assay with DFO2036, in the assay on DIV17, with DIV30, with Dd2, in the assay on ECU and in the assay with FAB9 was “inactive” each time. Moreover, the Potency entry in the assay on GB4, in the assay with HB3, in the assay on ICS, in the assay on JCK, in the assay on N140 and in the assay with P93_24 was “inactive” in each case. Moreover, in the assay with P94_40, the Potency result is “inactive”.

Consider `O=P(O)(O)OP(=O)(O)O`, for which the Potency result with CP297, in the assay with CP305, in the assay with CP315, in the assay with CP325, in the assay with CP329 and in the assay on CP335 was “inactive” in each case. Moreover, the Potency result in the assay on DFO2036, in the assay with Dd2, with ECU, with FAB9, in the assay with HB3 and in the assay with P93_24 was “inactive” in each case. Moreover, the Potency in the assay with N140 is 8.91 µM (active).

`Cc1c(C)c2c(c(C)c1OC(=O)CCC(=O)O)CC[C@@](C)(CCC[C@H](C)CCC[C@H](C)CCCC(C)C)O2`: the Potency result with CP297, in the assay on CP305, in the assay on CP315, in the assay on CP325, in the assay on CP329 and in the assay on DFO2036 was “inactive” in each case. Further, the Potency result with DIV14, in the assay with DIV17, in the assay on DIV30, with ECU, in the assay with FAB9 and in the assay with GB4 was “inactive” in each case. In addition, the Potency entry in the assay with JCK, with N140, with P93_24 and in the assay with P94_40 was “inactive” in each case. Also, the Potency in the assay on Dd2 and in the assay with ICS was 11.2 µM (active) in each case.

Regarding `COc1ccccc1N1CCN(CCCC(=O)c2ccc(F)cc2)CC1`, the Potency entry in the assay on CP297, in the assay with CP305, in the assay on CP315, in the assay with CP325, in the assay with CP329 and with CP335 was “inactive” each time. The Potency entry with DFO2036, with DIV30, with Dd2, in the assay with ECU, with FAB9 and with GB4 was “inactive” each time. Moreover, the Potency entry with HB3, in the assay on JCK, with N140, in the assay on P93_24 and in the assay with P94_40 was “inactive” in each case.

As to `CCOC(=O)[C@@H](N)CS`, the Potency result in the assay on CP297, in the assay on CP305, in the assay with CP315, with CP325, in the assay on CP329 and in the assay with DFO2036 was “inactive” in each case. Also, the Potency entry with DIV14, in the assay on DIV17, in the assay with DIV30, in the assay on Dd2, with ECU and with FAB9 was “inactive” in each case. The Potency entry in the assay with GB4, with HB3, in the assay on ICS, with JCK, with N140 and with P93_24 was “inactive” in each case. Besides, in the assay on P94_40, the Potency entry was “inactive”.

For `O=C(OCc1ccccc1)c1cccnc1`, the Potency result in the assay on CP297, with CP305, with CP315, in the assay on CP325, in the assay with CP329 and in the assay with CP335 was “inactive” in each case. Moreover, the Potency result in the assay with DFO2036, in the assay on DIV17, in the assay on DIV30, in the assay on Dd2, with ECU and with FAB9 was “inactive” throughout. The Potency entry with GB4, in the assay with HB3, with JCK, in the assay with N140, with P93_24 and in the assay on P94_40 was “inactive” in each case.

`C[C@]12CCC(=O)C[C@@H]1CC[C@@H]1[C@@H]2CC[C@]2(C)C=CC[C@@H]12`: the Potency result with CP297, in the assay on CP305, with CP315, with CP325, in the assay on CP329 and in the assay on DFO2036 was “inactive” throughout. Further, the Potency result in the assay with DIV14, in the assay on DIV17, with DIV30, in the assay with Dd2, in the assay with ECU and in the assay on FAB9 was “inactive” in each case. For the same compound, the Potency result with GB4, in the assay with JCK, with P93_24 and with P94_40 was “inactive” throughout.

Consider `CC[C@H]1OC(=O)[C@H](C)[C@@H](O[C@H]2C[C@@](C)(OC)[C@@H](O)[C@H](C)O2)[C@H](C)[C@@H](O[C@@H]2O[C@H](C)C[C@H](N(C)C)[C@H]2O)[C@](C)(O)C[C@@H](C)CN(C)[C@H](C)[C@@H](O)[C@]1(C)O`, for which the Potency was 5.36 µM (active) in the assay with CP297; 5.36 µM (active) in the assay with CP335; 5.01 µM (active) with DFO2036; 0.355 µM (active) in the assay on Dd2; 7.57 µM (active) in the assay on GB4; 8.91 µM (active) in the assay with N140. The Potency in the assay on P94_40 is 2.51 µM (active). Besides, the Potency result in the assay on FAB9 and with JCK was “inactive” each time.

On to `CC(C)CCCC(C)NC(C)C` (configuration not stated), for which the Potency entry with CP305, with CP315, in the assay with CP325, with CP329, in the assay with CP335 and with DFO2036 was “inactive” in each case. The Potency entry in the assay with DIV14, in the assay with DIV17, in the assay on DIV30, with Dd2, with ECU and in the assay with FAB9 was “inactive” in each case. In addition, the Potency result in the assay on GB4, with HB3, in the assay with ICS, in the assay with JCK, in the assay with N140 and with P93_24 was “inactive” in each case. Moreover, the Potency entry with P94_40 was “inactive”.

For `COc1ccc2c(=O)c(C)c(-c3ccccc3)oc2c1CN(C)C`, the Potency result in the assay with CP297, with CP305, in the assay on CP315, in the assay on CP325, with DIV30 and with ECU was “inactive” throughout. For the same compound, the Potency entry in the assay with FAB9, with GB4, with HB3 and in the assay with JCK was “inactive” each time.

In the case of `O=P(O)(O)OC[C@H]1O[C@](O)(COP(=O)(O)O)[C@@H](O)[C@@H]1O`, the Potency entry in the assay on CP305, in the assay on CP315, in the assay on CP325, with CP329, in the assay with CP335 and with DFO2036 was “inactive” in each case. Also, the Potency result in the assay on DIV14, with DIV17, in the assay with DIV30, in the assay on Dd2, in the assay on ECU and in the assay with FAB9 was “inactive” each time. Also, the Potency result in the assay on GB4, in the assay on HB3, in the assay with ICS, in the assay on JCK, with N140 and in the assay with P93_24 was “inactive” each time. For the same compound, the Potency entry in the assay on P94_40 was “inactive”.

Take `COc1cc(C)c(/C=C/C(C)=C/C=C/C(C)=C/C(=O)O)c(C)c1C`: the Potency result in the assay on CP305, in the assay with CP315, with CP325, in the assay with CP329, in the assay with CP335 and with DFO2036 was “inactive” in each case. The Potency result with DIV14, in the assay with DIV17, in the assay on DIV30, in the assay with Dd2, in the assay on ECU and in the assay on FAB9 was “inactive” each time. For the same compound, the Potency result in the assay on GB4, with HB3, with ICS, in the assay with JCK, in the assay on N140 and with P93_24 was “inactive” in each case. In addition, the Potency result with P94_40 was “inactive”.

For the origin of these results see PubChem BioAssay (NCATS).
